Source: PubChem BioAssay AID588333 (National Center for Advancing Translational Sciences (NCATS), 2011)
Activity calls are given as the source filed them.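 Rule for the calls: active = compounds that kill cultured T. brucei parasites with a half-maximal potency under 200 micromolar; inactive = compounds with no measurable potency.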

Assay: Confirmatory Assay to Find Inhibitors of T. brucei phosphofructokinase: T. brucei in vitro Parasite Assay
Conditions: T. brucei brucei culture viability, Alamar Blue, 72 h
Description: Various species of the protozoan family Trypanosomatidae are responsible for a range of serious human diseases in tropical and subtropical areas of the world. […] Many of the disorders caused by trypanosomatids are fatal if left untreated, but most currently used drugs are inefficient and toxic. […] Oxidative metabolism involving the mitochondrial tricarboxylic acid cycle and oxidative phosphorylation are repressed in these parasites, and recent RNA interference (RNAi) experiments have shown that even partial depletion of certain individual glycolytic enzymes can lead to the death of cultured parasites. One such glycolytic enzyme, phosphofructokinase (PFK), catalyzes the formation of fructose-1,6-bisphosphate (F1,6BP) and ADP from fructose-6-phosphate (F6P) and ATP, and in many metabolic circumstances makes an important contribution to the control of flux through the glycolytic pathway. As a specific glycolytic target, PFK is particularly attractive as it catalyzes the first irreversible step in glycolysis, and structural and kinetic studies have shown very substantial and essential differences from corresponding host enzymes, allowing for the discovery of parasite-selective inhibitors. Selected active compounds were additionally tested in a well-validated in vitro parasite assay to determine the relative potencies of lead compounds against live T. brucei cultures. H Chemical Genomics Center [NCGC] NIH Molecular Libraries Probe Centers Network [MLPCN] MLPCN Grant: MH092153-01 Assay Submitter (PI): Malcom Walkinshaw, University of Edinburgh
Dilutions of T. brucei brucei were incubated in modified Iscove's cell culture medium (supplemented with 10% FBS, 0.05 mM bathocuproine sulfonate, 1.5 mM L-cysteine, 1 mM hypoxanthine, 0.2 mM 2-mercaptoethanol, 1 mM sodium pyruvate and 0.16 mM thymidine) with titrations of compound for 72 hours. The cell density is adapted so that after 72 hours of incubation, the cells are at the end of the logarithmic growth phase (~5x104 tryps/mL). General morphology and motility were recorded after incubation, and Alamar Blue dye was added as a fluorescent marker of viability (ex530/em590) and read on a fluorescent plate reader following 4 hrs of incubation at 37 degrees C. The results of this assay were used to prioritize medicinal chemistry efforts in conjunction with the human cell toxicity assay to give a measure of relative parasite/host toxicity ratio.

| Compound | Potency | outcome |
| --- | --- | --- |
| Cc1cc(NS(=O)(=O)c2ccc(NC(=O)Cc3ccc(Cl)c(Cl)c3)cc2)no1 | 26.8 µM (active) |  |
| O=C(Cc1ccc(Cl)c(Cl)c1)Nc1ccc(S(=O)(=O)Nc2ccon2)cc1 | 16.3 µM (active) |  |
| COc1ccc(CC(=O)Nc2ccc(S(=O)(=O)Nc3cc(C)on3)cc2)cc1OC |  | inactive |
| Cc1cc(NS(=O)(=O)c2ccc(NC(=O)Cc3ccc(Cl)c(F)c3)cc2)no1 | 38.9 µM (active) |  |
| Cc1cc(NS(=O)(=O)c2ccc(NC(=O)Cc3ccc(Cl)c(Cl)c3)cc2)on1 | 157 µM (active) |  |
| O=C(Cc1ccc(Cl)c(Cl)c1)Nc1ccc(S(=O)(=O)Nc2cccc(C(=O)O)c2)cc1 | 105 µM (active) |  |
| O=C(Cc1ccc(Cl)c(Cl)c1)Nc1ccc(S(=O)(=O)Nc2ccc(C(=O)O)cc2)cc1 |  | inactive |
